# Measurements published in PubChem BioAssay.
# System: not listed separately
# Assay: probe aNog binding to arrayed compounds – biochemical, biotinylated probe, 635/667 nm fluorescence, primary screen (AID 1115);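 note: probe is biotinylated aNog protein used at 0.15 µg/mL for 1 h at 4 C; z-score combines 667 nm fluorescence of each spot with its signal to noise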
# Conditions: small-molecule microarray, higher = more signal
row,Compound,composite z-score
1,CCCCC(CC)C(O)C1C=CC2C(=O)N(Cc3ccccc3)C(=O)C2N1n1cnnc1 (stereo not given),-0.127
2,O=C1O[C@H](c2ccccc2)[C@H](c2ccccc2)N2[C@H]1[C@@H](C(=O)N1CCCCCCC1)[C@]1(C(=O)Nc3ccc(C#CCCO)cc31)[C@H]2c1ccccc1OCCO,2.38
3,C=CCNC(=O)[C@H]1[C@@H]2C(=O)O[C@@H](c3ccccc3)[C@@H](c3ccccc3)N2[C@@H](c2ccccc2OCCO)[C@]12C(=O)Nc1ccc(C#CCCO)cc12,0.0703
4,COc1ccc(C#Cc2ccc3c(c2)[C@]2(C(=O)N3)[C@H](c3ccccc3OCCO)N3[C@H](c4ccccc4)[C@H](c4ccccc4)OC(=O)[C@H]3[C@@H]2C(=O)Nc2nc3ccccc3s2)cc1,1.76
5,CN1C(=O)C2C=CC(C(O)C3CC=CCC3)N(N(c3ccccc3)c3ccccc3)C2C1=O (stereo not given),-0.0446
6,O=C1O[C@@H](c2ccccc2)[C@@H](c2ccccc2)N2[C@@H](c3ccccc3OCCO)[C@]3(C(=O)Nc4ccccc43)[C@@H](C(=O)Nc3nc4ccccc4s3)[C@H]12,1.96
7,O=C1NC(=O)C2C1C=CC(C(O)c1cc(C(F)(F)F)cc(C(F)(F)F)c1)N2Nc1ccccn1 (stereo not given),0.566
8,O=C(N1CCCCC1)[C@]1(Cc2ccccc2)N=C(c2ccc(OCCCO)cc2)O[C@@H]1c1ccccc1,0.85
9,CC(C)c1ccc(NN2C(C(O)c3ccc(B(O)O)cc3)C=CC3C(=O)N(c4ccccc4)C(=O)C32)cc1 (stereo not given),2.19
10,NC(=O)NCC#Cc1ccc2c(c1)[C@]1(C(=O)N2)[C@H](c2ccc(O)cc2)N2[C@H](c3ccccc3)[C@H](c3ccccc3)OC(=O)[C@H]2[C@@H]1C(=O)O,-0.0683
11,Cc1ccccc1C(O)C1C=CC2C(=O)N(c3ccccc3)C(=O)C2N1Nc1ccc(C(C)C)cc1 (stereo not given),0.209
12,COc1ccc(CCNC(=O)[C@@H]2c3ccccc3C(=O)N(Cc3ccccc3Cl)[C@H]2c2ccc(CO)cc2)cc1,0.395
13,O=C(NC1CC1)[C@@H]1c2ccccc2C(=O)N(Cc2ccccc2Cl)[C@H]1c1ccc(CO)cc1,0.233
14,Cc1nc2cc(Br)ccc2c(=O)o1,-0.483
15,CCN(CC)c1ccc(N2CC=CC34O[C@@H]5C=CCCOC(=O)C5[C@H]3C(=O)N(CCCCCCO)[C@@H]4C2=O)cc1 (stereo not given in full),-0.229

# Molecular target: Torsin-1A-interacting protein 1 (Homo sapiens) (UniProt Q5JTV8)
# Assay: compound microarray binding of lysate hLAP1 – cell lysate, small-molecule microarray, COS7 lysate, 635/667 nm fluorescence, primary screen (AID 1116)
# Conditions: 635 nm fluorescence, higher = more signal
# Sequence of Torsin-1A-interacting protein 1 (Homo sapiens) (Q5JTV8 whole entry, looked up): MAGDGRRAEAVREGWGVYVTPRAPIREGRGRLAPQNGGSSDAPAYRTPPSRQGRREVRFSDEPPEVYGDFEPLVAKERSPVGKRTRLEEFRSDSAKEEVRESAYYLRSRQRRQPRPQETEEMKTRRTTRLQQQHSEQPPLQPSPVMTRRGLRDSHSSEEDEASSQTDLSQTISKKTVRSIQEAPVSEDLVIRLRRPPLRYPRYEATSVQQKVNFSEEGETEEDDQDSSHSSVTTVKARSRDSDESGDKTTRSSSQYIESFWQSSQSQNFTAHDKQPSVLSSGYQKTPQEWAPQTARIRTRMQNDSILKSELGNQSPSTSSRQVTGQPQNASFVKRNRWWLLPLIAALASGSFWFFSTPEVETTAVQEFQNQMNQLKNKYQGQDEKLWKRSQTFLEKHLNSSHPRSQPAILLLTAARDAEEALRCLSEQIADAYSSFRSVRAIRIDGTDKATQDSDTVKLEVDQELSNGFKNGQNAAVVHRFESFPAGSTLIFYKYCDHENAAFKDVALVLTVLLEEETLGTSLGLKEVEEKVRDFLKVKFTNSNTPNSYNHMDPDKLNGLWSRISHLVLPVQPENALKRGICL
row,Compound,composite z-score
1,CC(CO)N1C(=O)[C@@H]2C3C(=O)OCCC/C=C\[C@H]3OC23C=CCN(C(C)(C)C)C(=O)[C@@H]13 (stereo not given in full),0.859
2,CN1C(=O)C2C=CC(C(O)c3ccccc3)N(N(c3ccccc3)c3ccccc3)C2C1=O (stereo not given),0.911
3,C=CCOC(=O)[C@H]1[C@@H]2C(=O)O[C@@H](c3ccccc3)[C@@H](c3ccccc3)N2[C@@H](c2ccc(OCCOC(=O)[C@@H]3C[C@@H]4C(=O)N[C@@H](CCCCNC(C)=O)C(=O)N4[C@@H]3c3ccc(O)cc3)cc2)[C@]12C(=O)Nc1ccccc12,0.622
4,C[C@H]1C2[C@H](Cc3ccccc3)NC(=O)[C@]23C(=O)N[C@H](Cc2ccccc2)C(=O)N2CCC[C@H]2C(=O)NC/C=C\C/C=C/C3[C@@H]2O[C@]12C (stereo not given in full),0.0015
5,CC(C)C(O)C1C=CC2C(=O)NC(=O)C2N1Nc1ccc(Cl)cc1Cl (stereo not given),1.91
6,COC(=O)C(CC#Cc1ccc2c(c1)[C@]1(C(=O)N2)[C@H](C(=O)Nc2nc3ccccc3s2)[C@H]2C(=O)O[C@H](c3ccccc3)[C@H](c3ccccc3)N2[C@@H]1c1ccc(O)cc1)C(=O)OC,1.89
7,CC(C)C(O)C1C=CC2C(=O)N(c3ccccc3)C(=O)C2N1Nc1ccc([N+](=O)[O-])cc1 (stereo not given),1.34
8,CC(C)C[C@@H]1NC(=O)[C@@H]2C[C@H](C(=O)NCc3ccc(F)cc3)[C@H](c3cccc(OCCO)c3)N2C1=O,0.172
9,CCCC[C@H]1OB(O)C[C@H]2C1=C(COC)C[C@H]1C(=O)N(C)C(=O)[C@H]12,-0.321
10,COCCOC(=O)N1C(=O)[C@@]2(c3cc(C#Cc4ccc(OC)cc4)ccc31)[C@H](c1ccccc1OCCO)N1[C@H](c3ccccc3)[C@H](c3ccccc3)OC(=O)[C@H]1[C@@H]2C(=O)NC[C@H](O)c1ccccc1,0.819
11,CCOC(=O)C[C@H]1[C@H](OC(=O)c2ccc(C(=O)c3ccccc3)cc2)[C@@H](NC(=O)c2ccccc2)c2cc(OCCCO)ccc2N1C(=O)c1ccc2ccccc2n1,0.239
12,O=C(c1ccccc1)N1C(=O)[C@@]2(Cc3ccccc31)N=C(c1ccc(OCCCO)cc1)O[C@H]2c1ccccc1,1.61
13,Cc1ccc(N2C(=O)c3ccccc3[C@@H](C(=O)NC3CC3)[C@@H]2c2ccc(CO)cc2)nc1,-0.13
14,[N-]=[N+]=Nc1ccccc1[C@@H]1OC(c2ccc(OCCCO)cc2)=N[C@]1(CCS(=O)(=O)c1ccccc1)C(N)=O,1.81
15,COC(=O)C(CC#Cc1ccc2c(c1)[C@]1(C(=O)N2)[C@H](C(=O)Nc2nc3ccccc3s2)[C@H]2C(=O)O[C@H](c3ccccc3)[C@H](c3ccccc3)N2[C@@H]1c1ccccc1OCCO)C(=O)OC,1.01
16,CCOC(=O)C[C@H]1[C@H](OC(=O)c2ccc(C(=O)c3ccccc3)cc2)[C@@H](NC(=O)CC(C)C)c2cc(OCCCO)ccc2N1C(=O)c1ccc2ccccc2n1,0.547
17,C=CC[C@]1(C(=O)NCc2ccccc2)N=C(c2ccc(OCCCO)cc2)O[C@H]1c1ccccc1N=[N+]=[N-],1.44
18,OCCCC1=CC(c2cccs2)N(Cc2cc3c(cc2Br)OCO3)CC1 (stereo not given),0.26

row,Compound,composite z-score
1,COc1ccc(C#Cc2ccc3c(c2)[C@]2(C(=O)N3)[C@H](C(=O)Nc3nc4ccccc4s3)[C@H]3C(=O)O[C@H](c4ccccc4)[C@H](c4ccccc4)N3[C@@H]2c2ccc(O)cc2)cc1,0.934
2,NC(=O)[C@@H]1[C@H]2C(=O)O[C@H](c3ccccc3)[C@H](c3ccccc3)N2[C@H](c2ccc(O)cc2)[C@@]12C(=O)Nc1ccccc12,-1.02
3,CCCCC(CC)C(O)C1C=CC2C(=O)N(Cc3ccccc3)C(=O)C2N1n1cnnc1 (stereo not given),-0.0742
4,O=C1O[C@H](c2ccccc2)[C@H](c2ccccc2)N2[C@H]1[C@@H](C(=O)N1CCCCCCC1)[C@]1(C(=O)Nc3ccc(C#CCCO)cc31)[C@H]2c1ccccc1OCCO,5.84
5,C=CCNC(=O)[C@H]1[C@@H]2C(=O)O[C@@H](c3ccccc3)[C@@H](c3ccccc3)N2[C@@H](c2ccccc2OCCO)[C@]12C(=O)Nc1ccc(C#CCCO)cc12,0.567
6,COc1ccc(C#Cc2ccc3c(c2)[C@]2(C(=O)N3)[C@H](c3ccccc3OCCO)N3[C@H](c4ccccc4)[C@H](c4ccccc4)OC(=O)[C@H]3[C@@H]2C(=O)Nc2nc3ccccc3s2)cc1,0.307
7,CN1C(=O)C2C=CC(C(O)C3CC=CCC3)N(N(c3ccccc3)c3ccccc3)C2C1=O (stereo not given),0.533
8,O=C1O[C@@H](c2ccccc2)[C@@H](c2ccccc2)N2[C@@H](c3ccccc3OCCO)[C@]3(C(=O)Nc4ccccc43)[C@@H](C(=O)Nc3nc4ccccc4s3)[C@H]12,0.618
9,O=C1NC(=O)C2C1C=CC(C(O)c1cc(C(F)(F)F)cc(C(F)(F)F)c1)N2Nc1ccccn1 (stereo not given),1.88
10,O=C(N1CCCCC1)[C@]1(Cc2ccccc2)N=C(c2ccc(OCCCO)cc2)O[C@@H]1c1ccccc1,0.252
11,CC(C)c1ccc(NN2C(C(O)c3ccc(B(O)O)cc3)C=CC3C(=O)N(c4ccccc4)C(=O)C32)cc1 (stereo not given),2.08
12,NC(=O)NCC#Cc1ccc2c(c1)[C@]1(C(=O)N2)[C@H](c2ccc(O)cc2)N2[C@H](c3ccccc3)[C@H](c3ccccc3)OC(=O)[C@H]2[C@@H]1C(=O)O,-0.354
13,Cc1ccccc1C(O)C1C=CC2C(=O)N(c3ccccc3)C(=O)C2N1Nc1ccc(C(C)C)cc1 (stereo not given),0.0331
14,COc1ccc(CCNC(=O)[C@@H]2c3ccccc3C(=O)N(Cc3ccccc3Cl)[C@H]2c2ccc(CO)cc2)cc1,0.412
15,O=C(NC1CC1)[C@@H]1c2ccccc2C(=O)N(Cc2ccccc2Cl)[C@H]1c1ccc(CO)cc1,1.46
16,Cc1nc2cc(Br)ccc2c(=O)o1,0.197
17,CCN(CC)c1ccc(N2CC=CC34O[C@@H]5C=CCCOC(=O)C5[C@H]3C(=O)N(CCCCCCO)[C@@H]4C2=O)cc1 (stereo not given in full),1.33
